High-throughput results (PubChem BioAssay)
PINK1 modulator: A Quantitative High throughput Screen to Identify Chemical Modulators of PINK1 Expression | 0.2% of 410,000 active | PINK1 immunofluorescence, high-content cytometry, 24 h | Potency, µM (top dose mostly 76.6 µM), without a hit: top-dose activation (PINK1 increase), usual class: activators; active means well fitted activation curve with a large enough effect; inconclusive means small, poorly fitted or top-dose-only effect; cell line not stated here; further: potency means the concentration at half of the fitted maximal effect; % of control where 0% means no effect; nearly all actives have a fitted effect of over 65% in size
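A stable cell line was treated with compounds at 5 concentrations for 24 hours, with CCCP as control. PINK1 levels and mitochondrial localization were measured by immunofluorescence with mitochondrial, cell and nuclear markers after fixation, read by laser-scanning cytometry.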
Menin MLL FP TR: qHTS Assay for Inhibitors Targeting the Menin-MLL Interaction in MLL Related Leukemias: Competition With Texas Red Labeled MLL-derived Mutant Peptide | 0.23% of 270,000 active | Menin + Texas Red MLL mutant peptide, fluorescence polarization | Potency, µM (series often up to 61.6 µM), inactives show at the highest dose FP activity change, negative = inhibition, usual class: inhibitors; active means well fitted inhibition curve with a large enough effect in the polarisation, with a control signal flat, not every such curve was filed as active; inconclusive means small, poorly fitted or top-dose-only effect, or effect the other way, or a change in a side signal; inactive means no such curve, though single readings can be large or run the other way; the % refers to the polarisation; further: potency means the concentration at half of the fitted maximal effect; % of control where 0% means no effect
Target sequence (O00255 whole entry, looked up): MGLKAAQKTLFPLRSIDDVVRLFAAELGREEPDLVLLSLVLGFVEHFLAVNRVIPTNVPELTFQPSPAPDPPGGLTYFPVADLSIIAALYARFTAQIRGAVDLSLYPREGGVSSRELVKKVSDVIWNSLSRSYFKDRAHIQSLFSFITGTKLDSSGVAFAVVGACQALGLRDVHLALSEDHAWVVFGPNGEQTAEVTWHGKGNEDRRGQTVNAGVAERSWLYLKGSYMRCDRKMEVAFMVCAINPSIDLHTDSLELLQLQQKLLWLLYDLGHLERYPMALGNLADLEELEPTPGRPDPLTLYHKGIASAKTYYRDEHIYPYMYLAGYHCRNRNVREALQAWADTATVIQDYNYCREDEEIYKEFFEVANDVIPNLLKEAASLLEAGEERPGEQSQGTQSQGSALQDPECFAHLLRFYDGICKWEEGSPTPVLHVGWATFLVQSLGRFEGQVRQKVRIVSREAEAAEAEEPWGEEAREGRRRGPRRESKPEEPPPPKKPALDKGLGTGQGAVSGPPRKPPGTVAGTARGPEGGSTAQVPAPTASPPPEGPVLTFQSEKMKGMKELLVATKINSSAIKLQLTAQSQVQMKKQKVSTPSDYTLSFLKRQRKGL
ClpP mod: qHTS Assay for Activators of ClpP. Potency, µM (titrated, usually from 57.5 µM), for the others: at the highest dose activity change, negative = active. 1.9% of 340,000 active. AID 651965, 2013. purified B. subtilis ClpP, FRET peptide cleavage, 20 min; active means well fitted falling curve with a large enough effect; inconclusive means small, poorly fitted or top-dose-only effect; inactive means no such curve, though single readings can be large or run the other way; further: potency means the concentration at half of the fitted maximal effect; the source files actives as falling curves though it sought activators and does not explain the sign; nearly all actives have a fitted effect of over 65% in size
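FRET quenching reversal measured ClpP activation: 10 microg/mL B. subtilis ClpP at pH 8 with the FRET-FV decapeptide, read at 430 nm after 320 nm excitation. The 20-min minus 0-min signal was scaled between DMSO/no-enzyme wells and ADEP (5.8 microM final).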
Menin MLL FP FL: qHTS Assay for Inhibitors Targeting the Menin-MLL Interaction in MLL Related Leukemias: Competition With Fluorescein Labeled MLL-derived Peptide. 290,000 tested, under 10 active. Fluorescence polarization, fluorescein-MLL peptide displacement from menin. FP activity change, % at 61.4 µM; active means well fitted curve in the direction sought with a large enough effect in the polarisation, not every such curve was filed as active; inconclusive means small, poorly fitted or top-dose-only effect, or effect the other way, or a change in a side signal; inactive means no such curve, though single readings can be large or run the other way; the % refers to the polarisation; further: % of control where 0% means no effect
CXXC DNA block: qHTS Fluorescence Polarization Assay for Inhibitors of MLL CXXC domain - DNA interaction. MLL-CXXC / FITC-HOXA9 DNA fluorescence polarization. Potency, µM (highest dose often 115 µM), inactives show at the top dose activity change, negative = inhibition, most hits filed as inhibitors. 0.037% of 290,000 active. AID 2662, 2010; active means well fitted inhibition curve with a large enough effect in the polarisation, with a control signal flat, not every such curve was filed as active; inconclusive means small, poorly fitted or top-dose-only effect, or effect the other way, or a change in a side signal; inactive means no such curve, though single readings can be large or run the other way; the % refers to the polarisation; further: potency means the concentration at half of the fitted maximal effect
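Steps: dispense CXXC domain solution (7 uM) → pin compounds or unlabeled HOX-A9 DNA control → 5 min ambient → add FLSN-HOX-A9 solution (50 nM) → spin → 30 min ambient → fluorescence polarization. Tris pH 7.5/NaCl/DTT/BSA buffer.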
Epigenetic reg: Quantitative High-Throughput Screen for Regulators of Epigenetic Control. murine LDR cells, GFP reporter derepression, 30 h. Potency, µM (series often up to 53.9 µM), for inactives: at the top dose GFP activation, actives largely listed as activators. 0.2% of 280,000 active; further: potency means the concentration at half of the fitted maximal effect; % of control where 0% means no effect; nearly all actives have a fitted effect of over 60% in size
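Murine LDR cells carrying a silenced, genomically integrated CMV-driven GFP reporter were exposed to compound for 30 hours at 37 C. After PBS washes, GFP-positive cells (20–120 um objects) were counted by laser-scanning microplate cytometry.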
ClpP inh valid: qHTS Assay for Activators of ClpP: Hit Validation of Inhibitors | shares compounds with ClpP mod | purified B. subtilis ClpP, FRET-FV substrate cleavage, 20 min | Potency, µM (highest dose often 57.5 µM), for inactives: top-dose activity change, negative = inhibition, most hits filed as inhibitors | 40% of 470 active | AID 743245, 2014; further: potency means the concentration at half of the fitted maximal effect; on the % scale 0 is the no-effect control and ±100 the full control effect; nearly all actives have a fitted effect of over 70% in size
Active calls of the source: *; i = inactive; ? = inconclusive; . = not tested or not shown; [ ] = another dose, or the depositor's remark. Rows were chosen to be rich in hits. Some 1.9% of all compounds tested hit in one or more screens of this group. Unless noted, the call rests on the fitted dose curve; in most records, active means well fitted curve in the direction sought with a large enough effect; inconclusive means small, poorly fitted or top-dose-only effect, or another doubt; inactive means no such curve, though single readings can be large; an effect the other way counts as inactive or inconclusive.

SMILES	PINK1 modulator	Menin MLL FP TR	ClpP mod	Menin MLL FP FL	CXXC DNA block	Epigenetic reg	ClpP inh valid
Cc1ccc(C(=O)Nc2cccc(-c3nc(CNC(=O)c4cccc(N(C)C)c4)c(C)o3)c2)s1	0%	.	.	.	.	.	.
O=S(=O)(c1ccc2c(c1)CCCC2)N1CCN(c2nc(-c3cccs3)nc3ccccc23)CC1	-1%	.	8.9µM*	.	.	.	24µM*
O=C(Nc1ccc(C(=O)O)cc1)Nc1ccc([N+](=O)[O-])cc1	1%	?	0%	0	4%	.	.
O=C(Cc1ccc2ccccc2c1)NO	2%	.	2%	.	.	.	.
CSc1nsc(SCC(=O)Nc2ccc(Br)cn2)n1	1%	?	68%	-1	34%	0%	0%
CCCc1cc(=O)oc2cc(C)cc(OCc3nn[nH]n3)c12	-1%	-1%	8.9µM*	-1	0%	0%	34µM*
NC(=S)n1[nH]c(-c2ccc([N+](=O)[O-])cc2)c(N=Nc2ccc(O)cc2)c1=O	1%	?	-2%	8	-14%	3%	.
CCOc1ccc(C(=O)Nc2ccc3oc(-c4cccnc4)nc3c2)cc1	2%	.	-12%	.	.	2%	.
CCNc1ccc(C(=O)OCC(=O)N2CCCC2)cc1[N+](=O)[O-]	0%	-3%	98%	-3	3%	.	-1%
COc1ccc(S(=O)(=O)N2CCC(CN3C(=O)c4cccc5cccc(c45)C3=O)CC2)cc1	2%	2%	10µM*	2	?	1%	24µM*
CCCCCNC(=O)C(c1cccc2ccccc12)n1c(=O)c(-c2cc3ccccc3[nH]2)nc2ccccc21 (stereo unspecified)	.	.	38%	.	.	.	7%
Cc1cccc(C(=O)N2CCN(c3ncnc4c3cnn4-c3ccccc3)CC2)c1	1%	-14%	116%	5	-10%	-1%	-5%
O=C(Nc1cccc(-c2nc3ccccc3o2)c1)c1ccc(-c2ccc(Br)cc2)o1	4%	.	4µM*	.	.	10%	11%
CCN(CC(=O)Nc1c(F)cccc1F)C(=O)c1ccc(C2SCCS2)cc1	3%	.	74%	.	.	.	0%
CCOC(=O)c1cc2occc2n1CC(=O)N1CCCc2ccccc21	-3%	6%	96%	8	2%	5%	0%
Fc1ccc(-c2cnc(-c3cccs3)o2)cc1	0%	14%	6.3µM*	2	-3%	5%	5.4µM*
COc1ccccc1NC(=O)c1ccc(COc2ccc3c(c2)CCC3)cc1	0%	2%	219%	-2	4%	-1%	-19%
N#CC12COC3(CCCCC3C1(C#N)C#N)OC2=N (stereo unspecified)	2%	.	-2%	?	0%	1%	.
COc1cc(NC(=O)CCS(=O)(=O)c2nc(-c3cccs3)cc(C(F)(F)F)n2)cc(OC)c1OC	2%	.	44%	.	.	11%	23%
Cc1nn(-c2ccccn2)c2c1-c1nc(N)ncc1CC2	-1%	-12%	10µM*	2	-1%	7%	17µM*
COc1ccc(NC(=O)c2nc[nH]c2C(=O)Nc2ccccc2C)cc1	11%	0%	72%	-2	?	3%	-12%
CCN(CC)S(=O)(=O)c1ccc2c(c1)N(CC(=O)NCc1ccccc1)C(=O)C1CCCCN21 (stereo unspecified)	1%	.	-3%	.	.	7%	.
COc1ccccc1OCCNC(=O)c1ccc2c(c1)OCCO2	4%	.	7.9µM*	.	.	.	-1%
CCOP(=O)(OCC)c1nc(-c2cccc3ccccc23)oc1N1CCCCC1	-1%	-19%	4%	2	2%	-5%	.
COc1ccccc1C(=O)N1CCOc2ccc(CN3CCN(Cc4ccccn4)CC3)cc2C1	-1%	.	.	.	.	.	.
SMILES	PINK1 modulator	Menin MLL FP TR	ClpP mod	Menin MLL FP FL	CXXC DNA block	Epigenetic reg	ClpP inh valid
Cn1c(C(=O)NCCC2=CCCCC2)cc2c(=O)n3ccccc3nc21	1%	8%	7.9µM*	4	7%	0%	-16%
CCOc1ccc2[nH]c(=O)c(CN(Cc3cccs3)Cc3nnnn3C(C)(C)C)cc2c1	.	-7%	-2%	1	1%	0%	.
Cc1cccc(-c2cc3nc(-c4ccccc4)cc(N4CCC5(CC4)OCCO5)n3n2)c1	9%	-5%	3.2µM*	1	3%	0%	24µM*
CCOc1ccc(CNC(=O)c2cc3oc4ccccc4c3n2C)cc1	-1%	.	6.3µM*	3	14%	4%	-20%
COc1ccc(OC)c(NC(=O)c2cc3c(Cl)nc4ccccc4c3s2)c1	8%	-6%	54%	2	5%	1%	-26%
O=C(NCCc1nc2ccccc2n1CCOc1ccc2ccccc2c1)C1CCCCC1	2%	.	-9%	.	.	.	.
CCCC(C)C(=O)Nc1ccc2c(c1)OCCO2 (stereo unspecified)	0%	-27%	3.5µM*	-1	4%	-1%	0%
COc1cc2c(cc1NC(=O)C(C)N1CCN(S(=O)(=O)c3ccc(C)c(C)c3)CC1)oc1ccccc12 (stereo unspecified)	3%[38.3 µM]	-3%	3.2µM*	0	26%	-4%	?
CCOc1ccc(/C=C/C(=O)N(CC)CC(=O)Nc2c(F)cccc2F)cc1OC	1%	.	4%	.	.	.	.
COc1ccccc1CNC(=O)c1ccc(Nc2nc3ccccc3n3nnnc23)cc1	?	.	i	.	.	?	15µM*
COc1ccc(-c2cc(C(=O)Nc3c(Cl)cc(Cl)cc3Cl)c3ccccc3n2)cc1OC	?	1%	230%	2	11%	-3%	22µM*
Cc1cc(C)c2c(CC(=O)Nc3c(C(=O)Nc4ccc(Cl)cc4)oc4ccccc34)coc2c1	-1%	.	7.9µM*	.	.	0%	-23%
COc1ccc(S(=O)(=O)N2CCOCC2)cc1NC(=O)c1ccccc1-c1ccc(C(F)(F)F)cc1	12%	10%	51%	3	?	0%	?
CSc1ccc(-c2sc(Nc3ccccc3)n[n+]2-c2ccccc2)cc1	2%	-24%	2%	11	?	.	.
O=C(NCc1nnc2n1CCN(C(=O)c1cccc(Cl)c1)CC2)C1CC1	1%	.	.	.	.	.	.
